From publication PMC8384837, “Expanding the binding specificity for RNA recognition by a PUF domain”

Target: PUM1 PUF domain R5-RQC (Homo sapiens, UniProt Q14671 828-1176, C1007R;R1008Q;Q1011C)
Test: yeast three-hybrid, YBZ-1, SC-Leu-His + 0.5 mM 3-AT, 4 days
Conditions: tags: N-Gal4 AD-HA kept; label: inside an RPR1-promoter hybrid RNA with tandem MS2 sites; ssRNA
Procedure, shortened: (§1)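 The interaction score is the log change in variant frequency from input to selection. Scores were computed in log2 with a pseudocount of 1 for absent variants, using Illumina sequencing of PCR-amplified repeat regions. The input came from four days on SC-Leu and the selection from four days on SC-Leu-His + 0.5 mM 3-AT. The cells were strain YBZ-1 (LexA–MS2 coat fusion, HIS3 reporter) co-expressing Pumilio-1 PUF domain libraries and matching RNA elements from a centromeric plasmid.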

PUM1 PUF domain R5-RQC, sequence (Q14671 828-1176 C1007R/R1008Q/Q1011C): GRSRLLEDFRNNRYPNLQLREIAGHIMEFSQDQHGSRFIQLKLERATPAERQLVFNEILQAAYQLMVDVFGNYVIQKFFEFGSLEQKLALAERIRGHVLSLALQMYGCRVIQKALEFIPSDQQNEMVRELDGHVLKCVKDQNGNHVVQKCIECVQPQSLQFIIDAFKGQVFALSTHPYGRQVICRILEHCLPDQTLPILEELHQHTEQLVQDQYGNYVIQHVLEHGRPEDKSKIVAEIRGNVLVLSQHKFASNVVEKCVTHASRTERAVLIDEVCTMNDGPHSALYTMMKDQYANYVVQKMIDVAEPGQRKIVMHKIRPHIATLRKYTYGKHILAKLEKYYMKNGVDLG

Sequence	binding signal
GGCUAGAACUAGUGGAUCCCCCGGCGCCCGGCGGCUCGAGCCCGGGUAAGUGUAAAUAGUCUGCAUGCCGCCGGGCGCCAUGCCUGCAGGUCGACUCUAGAAAACAUG	1.84 log2 enrichment (interaction score)
GGCUAGAACUAGUGGAUCCCCCGGCGCCCGGCGGCUCGAGCCCGGGUAAGUGUUAAUAGUCUGCAUGCCGCCGGGCGCCAUGCCUGCAGGUCGACUCUAGAAAACAUG	4.83 log2 enrichment (interaction score)
GGCUAGAACUAGUGGAUCCCCCGGCGCCCGGCGGCUCGAGCCCGGGUAAGUGUCAAUAGUCUGCAUGCCGCCGGGCGCCAUGCCUGCAGGUCGACUCUAGAAAACAUG	4.74 log2 enrichment (interaction score)

Target: PUM1 PUF domain R5-RFD (Homo sapiens, UniProt Q14671 828-1176, C1007R;R1008F;Q1011D)
Sequence (Q14671 828-1176 C1007R/R1008F/Q1011D): as the sequence (Q14671 828-1176 C1007R/R1008Q/Q1011C) above, with Q181F, C184D counted along it
Test: as above
Conditions: tags: N-Gal4 AD-HA kept; label: inside an RPR1-promoter hybrid RNA with tandem MS2 sites; ssRNA
Procedure, shortened: as §1

Sequence	binding signal
GGCUAGAACUAGUGGAUCCCCCGGCGCCCGGCGGCUCGAGCCCGGGUAAGUGUGAAUAGUCUGCAUGCCGCCGGGCGCCAUGCCUGCAGGUCGACUCUAGAAAACAUG	2.73 log2 enrichment (interaction score)
GGCUAGAACUAGUGGAUCCCCCGGCGCCCGGCGGCUCGAGCCCGGGUAAGUGUAAAUAGUCUGCAUGCCGCCGGGCGCCAUGCCUGCAGGUCGACUCUAGAAAACAUG	2.18 log2 enrichment (interaction score)
GGCUAGAACUAGUGGAUCCCCCGGCGCCCGGCGGCUCGAGCCCGGGUAAGUGUUAAUAGUCUGCAUGCCGCCGGGCGCCAUGCCUGCAGGUCGACUCUAGAAAACAUG	4.39 log2 enrichment (interaction score)
GGCUAGAACUAGUGGAUCCCCCGGCGCCCGGCGGCUCGAGCCCGGGUAAGUGUCAAUAGUCUGCAUGCCGCCGGGCGCCAUGCCUGCAGGUCGACUCUAGAAAACAUG	4.17 log2 enrichment (interaction score)
